Test results as given in PubChem BioAssay (NCATS).
Results filed as inconclusive are left out. Calls of active or inactive are those of the source. Calls follow the shape of the dose curve; as a rule, active = well fitted curve in the direction sought with a large enough effect; inconclusive = small, poorly fitted or top-dose-only effect, or another doubt; inactive = no such curve, though single readings can be large; an effect the other way counts as inactive or inconclusive.

Key:
[1] = molecular target: ATP-dependent 6-phosphofructokinase (Trypanosoma brucei brucei) (UniProt O15648); assay: qHTS Assay to Find Inhibitors of T. brucei phosphofructokinase: hit validation (AID 492961);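 also: luminescence reports ADP formed as PFK phosphorylates fructose-6-phosphate with ATP; % is scaled to controls: 0 for no effect and ±100 for the full control effect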
How it was run: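 PFK 1.25 nM, F6P 0.5 mM, ATP 0.1 mM, MgCl2 5 mM, 0.1 M TEA pH 8.0, Tween20 0.01%, BSA 0.1%; 45 min RT. ADP-Glo two-step detection, luminescence. qHTS titration; curve fitting with curve-class categorization.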

[2] = qHTS profiling for inhibitors of Plasmodium falciparum proliferation (AID 504749); also: potency is read from the fitted curve at half-maximal effect;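 as to activity, negative = inhibition: 0% = DMSO vehicle and full inhibition = artemisinin control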; as to all read-outs here: nearly all actives have a fitted effect of over 60% in size; conditions: P. falciparum in erythrocytes, SYBR Green DNA, 72 h; for activity, negative = inhibition: at 28.7 µM (top of the series)
How it was run: (§1)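 Fluorescence of SYBR Green-bound parasite DNA, read at 485/535 nm, served as the growth measure. Infected erythrocytes were cultured with compound 72 h; artemisinin (0.29 uM) and DMSO wells defined the normalization range.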

3D7 = assay: as above; conditions: P. falciparum in erythrocytes, SYBR Green DNA, 72 h; series mostly up to 28.7 µM
How it was run: as §1

ATS189 = assay: as above; conditions: P. falciparum in erythrocytes, SYBR Green DNA, 72 h; series mostly up to 28.7 µM
How it was run: as §1

ATS95 = assay: as above; conditions: P. falciparum in erythrocytes, SYBR Green DNA, 72 h; series mostly up to 28.7 µM
How it was run: as §1

C2A = assay: as above; conditions: P. falciparum in erythrocytes, SYBR Green DNA, 72 h; series mostly up to 28.7 µM
How it was run: as §1

CP185 = assay: as above; conditions: P. falciparum in erythrocytes, SYBR Green DNA, 72 h; series mostly up to 28.7 µM
How it was run: as §1

CP191 = assay: as above; conditions: P. falciparum in erythrocytes, SYBR Green DNA, 72 h; series mostly up to 28.7 µM
How it was run: as §1

CP217 = assay: as above; conditions: P. falciparum in erythrocytes, SYBR Green DNA, 72 h; series mostly up to 28.7 µM
How it was run: as §1

CP238 = assay: as above; conditions: P. falciparum in erythrocytes, SYBR Green DNA, 72 h; series mostly up to 28.7 µM
How it was run: as §1

CP250 = assay: as above; conditions: P. falciparum in erythrocytes, SYBR Green DNA, 72 h; series mostly up to 28.7 µM
How it was run: as §1

CP252 = assay: as above; conditions: P. falciparum in erythrocytes, SYBR Green DNA, 72 h; series mostly up to 28.7 µM
How it was run: as §1

CP256 = assay: as above; conditions: P. falciparum in erythrocytes, SYBR Green DNA, 72 h; series mostly up to 28.7 µM
How it was run: as §1

CP262 = assay: as above; conditions: P. falciparum in erythrocytes, SYBR Green DNA, 72 h; series mostly up to 28.7 µM
How it was run: as §1

CP265 = assay: as above; conditions: P. falciparum in erythrocytes, SYBR Green DNA, 72 h; series mostly up to 28.7 µM
How it was run: as §1

CP286 = assay: as above; conditions: P. falciparum in erythrocytes, SYBR Green DNA, 72 h; series mostly up to 28.7 µM
How it was run: as §1

DFO2036 = assay: as above; conditions: P. falciparum in erythrocytes, SYBR Green DNA, 72 h; series mostly up to 28.7 µM
How it was run: as §1

Dd2 = assay: as above; conditions: P. falciparum in erythrocytes, SYBR Green DNA, 72 h; series mostly up to 28.7 µM
How it was run: as §1

HB3 = assay: as above; conditions: P. falciparum in erythrocytes, SYBR Green DNA, 72 h; series mostly up to 28.7 µM
How it was run: as §1

P94_40 = assay: as above; conditions: P. falciparum in erythrocytes, SYBR Green DNA, 72 h; series mostly up to 28.7 µM
How it was run: as §1

ATP-dependent 6-phosphofructokinase (Trypanosoma brucei brucei), sequence (O15648 whole entry, looked up): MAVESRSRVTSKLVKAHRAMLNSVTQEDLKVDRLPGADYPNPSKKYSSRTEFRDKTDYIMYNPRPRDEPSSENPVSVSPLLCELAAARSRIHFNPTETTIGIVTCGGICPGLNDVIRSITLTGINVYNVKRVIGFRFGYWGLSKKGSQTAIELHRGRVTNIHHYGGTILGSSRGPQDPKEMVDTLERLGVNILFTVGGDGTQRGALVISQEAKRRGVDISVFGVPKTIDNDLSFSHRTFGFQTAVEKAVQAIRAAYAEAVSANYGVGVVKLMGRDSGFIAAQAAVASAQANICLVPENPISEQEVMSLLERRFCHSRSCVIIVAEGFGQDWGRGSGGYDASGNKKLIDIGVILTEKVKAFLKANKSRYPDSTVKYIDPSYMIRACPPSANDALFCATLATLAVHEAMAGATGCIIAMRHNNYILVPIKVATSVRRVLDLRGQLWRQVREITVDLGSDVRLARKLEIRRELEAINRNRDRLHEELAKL

C[C@@H]1C(SC2Cn3cnc[n+]3C2)=C(C(=O)[O-])N2C(=O)[C@H]([C@@H](C)O)[C@@H]12 (stereo partly specified)
inactive: Potency [1] | activity, negative = inhibition ([2]; parasite line A) 6.33% | activity, negative = inhibition ([2]; parasite line B) 11.1% | Potency (3D7) | Potency (ATS189) | Potency (ATS95) | Potency (C2A) | Potency (CP185) | Potency (CP191) | Potency (CP217) | Potency (CP238) | Potency (CP250) | Potency (CP252) | Potency (CP256) | Potency (CP262) | Potency (CP265) | Potency (CP286) | Potency (DFO2036) | Potency (Dd2) | Potency (HB3) | Potency (P94_40)

CCN(CC)C(=O)Nc1ccc(OC[C@H](O)CNC(C)(C)C)c(C(C)=O)c1
inactive: Potency [1] | activity, negative = inhibition ([2]; parasite line A) 5.16% | activity, negative = inhibition ([2]; parasite line B) -3.7% | Potency (3D7) | Potency (ATS189) | Potency (ATS95) | Potency (C2A) | Potency (CP185) | Potency (CP191) | Potency (CP217) | Potency (CP238) | Potency (CP250) | Potency (CP252) | Potency (CP256) | Potency (CP262) | Potency (CP265) | Potency (CP286) | Potency (DFO2036) | Potency (Dd2) | Potency (HB3) | Potency (P94_40)

O=C(O)CC(O)CC(O)/C=C/c1c(C2CC2)nc2ccccc2c1-c1ccc(F)cc1 (stereo unspecified)
inactive: Potency [1] | activity, negative = inhibition ([2]; parasite line A) 5.32% | activity, negative = inhibition ([2]; parasite line B) -2.35% | Potency (3D7) | Potency (ATS189) | Potency (ATS95) | Potency (C2A) | Potency (CP185) | Potency (CP191) | Potency (CP217) | Potency (CP238) | Potency (CP250) | Potency (CP252) | Potency (CP256) | Potency (CP262) | Potency (CP265) | Potency (CP286) | Potency (DFO2036) | Potency (Dd2) | Potency (HB3) | Potency (P94_40)

CC(=O)OCC(=O)[C@@]1(O)CCC2C3CCC4=CC(=O)C=CC4(C)C3C(O)C[C@]21C (stereo partly specified)
inactive: Potency [1] | activity, negative = inhibition ([2]; parasite line A) 8.28% | activity, negative = inhibition ([2]; parasite line B) 10.3% | Potency (3D7) | Potency (ATS189) | Potency (ATS95) | Potency (C2A) | Potency (CP185) | Potency (CP191) | Potency (CP217) | Potency (CP238) | Potency (CP250) | Potency (CP252) | Potency (CP256) | Potency (CP262) | Potency (CP265) | Potency (CP286) | Potency (DFO2036) | Potency (Dd2) | Potency (HB3) | Potency (P94_40)

COc1cccc(OC)c1C(=O)NC1C(=O)N2C1SC(C)(C)C2C(=O)O (stereo unspecified)
inactive: Potency [1] | activity, negative = inhibition ([2]; parasite line A) 11.2% | activity, negative = inhibition ([2]; parasite line B) -9.69% | Potency (3D7) | Potency (ATS189) | Potency (ATS95) | Potency (C2A) | Potency (CP185) | Potency (CP191) | Potency (CP217) | Potency (CP238) | Potency (CP250) | Potency (CP252) | Potency (CP256) | Potency (CP262) | Potency (CP265) | Potency (CP286) | Potency (DFO2036) | Potency (Dd2) | Potency (HB3) | Potency (P94_40)

CNC1C(O)C(OC2C(N)CC(N)C(OC3OC(CN)=CCC3N)C2O)OCC1(C)O (stereo unspecified)
inactive: Potency [1] | activity, negative = inhibition ([2]; parasite line A) 16.7% | activity, negative = inhibition ([2]; parasite line B) -10.7% | Potency (3D7) | Potency (ATS189) | Potency (ATS95) | Potency (C2A) | Potency (CP185) | Potency (CP191) | Potency (CP217) | Potency (CP238) | Potency (CP250) | Potency (CP252) | Potency (CP256) | Potency (CP262) | Potency (CP265) | Potency (CP286) | Potency (DFO2036) | Potency (Dd2) | Potency (HB3) | Potency (P94_40)

OCC1O[C@H](Oc2ccc(O)cc2)C(O)C(O)C1O (stereo partly specified)
inactive: Potency [1] | activity, negative = inhibition ([2]; parasite line A) -4.75% | activity, negative = inhibition ([2]; parasite line B) 1.5% | Potency (3D7) | Potency (ATS189) | Potency (ATS95) | Potency (C2A) | Potency (CP185) | Potency (CP191) | Potency (CP217) | Potency (CP238) | Potency (CP250) | Potency (CP252) | Potency (CP256) | Potency (CP262) | Potency (CP265) | Potency (CP286) | Potency (DFO2036) | Potency (Dd2) | Potency (HB3) | Potency (P94_40)

C=C[C@H]1CN2CCC1C[C@H]2[C@H](O)c1ccnc2ccc(OC)cc12 (stereo partly specified)
active: Potency ([2]; parasite line A) 141 nM | Potency ([2]; parasite line B) 141 nM | Potency (3D7) 178 nM | Potency (ATS189) 1120 nM | Potency (ATS95) 794 nM | Potency (C2A) 1120 nM | Potency (CP185) 794 nM | Potency (CP191) 708 nM | Potency (CP217) 2820 nM | Potency (CP238) 1580 nM | Potency (CP250) 1000 nM | Potency (CP252) 891 nM | Potency (CP256) 794 nM | Potency (CP262) 757 nM | Potency (CP265) 562 nM | Potency (CP286) 1000 nM | Potency (DFO2036) 631 nM | Potency (Dd2) 891 nM | Potency (HB3) 794 nM | Potency (P94_40) 1000 nM
inactive: Potency [1]

CC[C@@]1(O)C[C@H](O[C@H]2C[C@@H](N(C)C)[C@@H](O[C@H]3C[C@@H](O)[C@@H](O[C@H]4CCC(=O)[C@@H](C)O4)[C@@H](C)O3)[C@@H](C)O2)c2c(cc3c(c2O)C(=O)c2c(O)cccc2C3=O)[C@H]1C(=O)OC
active: Potency ([2]; parasite line A) 141 nM | Potency ([2]; parasite line B) 199 nM | Potency (3D7) 126 nM | Potency (ATS189) 355 nM | Potency (ATS95) 316 nM | Potency (C2A) 178 nM | Potency (CP185) 251 nM | Potency (CP191) 199 nM | Potency (CP217) 251 nM | Potency (CP238) 178 nM | Potency (CP250) 251 nM | Potency (CP252) 224 nM | Potency (CP256) 282 nM | Potency (CP262) 757 nM | Potency (CP265) 224 nM | Potency (CP286) 39.8 nM | Potency (DFO2036) 178 nM | Potency (Dd2) 89.1 nM | Potency (HB3) 141 nM | Potency (P94_40) 158 nM
inactive: Potency [1]

CCCCCCCCCCCC(=O)OCC(O)C1OCC(O)C1O (stereo unspecified)
inactive: Potency [1] | activity, negative = inhibition ([2]; parasite line A) -2.73% | activity, negative = inhibition ([2]; parasite line B) 8.41% | Potency (3D7) | Potency (ATS189) | Potency (ATS95) | Potency (C2A) | Potency (CP185) | Potency (CP191) | Potency (CP217) | Potency (CP238) | Potency (CP250) | Potency (CP252) | Potency (CP256) | Potency (CP262) | Potency (CP265) | Potency (CP286) | Potency (DFO2036) | Potency (Dd2) | Potency (HB3) | Potency (P94_40)

CCC(C(=O)O)C1OC(C(C)C(O)C(C)C(=O)C(CC)C2OC3(C=CC(O)C4(CCC(C)(C5CCC(O)(CC)C(C)O5)O4)O3)C(C)CC2C)C(C)CC1C (stereo unspecified)
active: Potency ([2]; parasite line A) 141 nM | Potency ([2]; parasite line B) 158 nM | Potency (3D7) 100 nM | Potency (ATS189) 158 nM | Potency (ATS95) 178 nM | Potency (C2A) 126 nM | Potency (CP185) 224 nM | Potency (CP191) 100 nM | Potency (CP217) 178 nM | Potency (CP238) 199 nM | Potency (CP250) 199 nM | Potency (CP252) 141 nM | Potency (CP256) 199 nM | Potency (CP262) 536 nM | Potency (CP265) 224 nM | Potency (CP286) 141 nM | Potency (DFO2036) 126 nM | Potency (Dd2) 100 nM | Potency (HB3) 79.4 nM | Potency (P94_40) 70.8 nM
inactive: Potency [1]
